# Experimental data reported in the supplement of paper PMC12282887.
# ± gives the standard deviation of the averaged measurements.
# Columns and labels:
# Test in all cases: promoter activity interaction Z-score (Lux/OD deviation from empty-vector control); higher = stronger promoter induction by the compound
# [1] = test system: E. coli BW25113 acrABp lux reporter
# Method in brief: (§1)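 At 37°C, E. coli BW25113 reporter cultures in 40 µl LB Lennox in 384-well plates were read for OD600 and luminescence every 30 min for 12 h. Windows were 0–8 h for wild type and 1–9 h for deletion strains, and wells under 10% of the median growth value were removed. The score is the Z-transformed residual of growth-normalised luminescence against a control fit.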
# [2] = test system: E. coli BW25113 marRABp lux reporter
# Method in brief: as §1
# [3] = test system: E. coli BW25113 micFp lux reporter
# Method in brief: as §1
# [4] = test system: E. coli BW25113 ompFp lux reporter
# Method in brief: as §1
# [5] = test system: E. coli BW25113 robp lux reporter
# Method in brief: as §1
# [6] = test system: E. coli BW25113 soxSp lux reporter
# Method in brief: as §1
# [7] = test system: E. coli BW25113 tolCp lux reporter
# Method in brief: as §1
# [8] = 17.3 µg/ml, genetic background: wild type
# [9] = 17.3 µg/ml, genetic background: ΔmarA
# [10] = 17.3 µg/ml, genetic background: Δrob
# [11] = 17.3 µg/ml, genetic background: ΔsoxS
# [12] = 34.5 µg/ml, genetic background: wild type
# [13] = 34.5 µg/ml, genetic background: ΔmarA
# [14] = 34.5 µg/ml, genetic background: Δrob
# [15] = 34.5 µg/ml, genetic background: ΔsoxS
# [16] = 69.1 µg/ml, genetic background: wild type
# [17] = 69.1 µg/ml, genetic background: ΔmarA
# [18] = 69.1 µg/ml, genetic background: Δrob
# [19] = 69.1 µg/ml, genetic background: ΔsoxS
# [20] = 138.1 µg/ml, genetic background: wild type
# [21] = 138.1 µg/ml, genetic background: ΔmarA
# [22] = 138.1 µg/ml, genetic background: Δrob
# [23] = 138.1 µg/ml, genetic background: ΔsoxS
compound,measurement,setting,value
O=C(O)c1ccccc1O [Salicylate],promoter activity interaction Z-score,[1]; [8],-0.103 ± 0.014
same,promoter activity interaction Z-score,[1]; [9],-0.589 ± 0.63
same,promoter activity interaction Z-score,[1]; [10],-0.226 ± 0.24
same,promoter activity interaction Z-score,[1]; [11],-0.152 ± 0.11
same,promoter activity interaction Z-score,[1]; [12],-0.242 ± 0.057
same,promoter activity interaction Z-score,[1]; [13],-0.128 ± 0.11
same,promoter activity interaction Z-score,[1]; [14],-0.178 ± 0.057
same,promoter activity interaction Z-score,[1]; [15],-0.392 ± 0.55
same,promoter activity interaction Z-score,[1]; [16],-0.168 ± 0.043
same,promoter activity interaction Z-score,[1]; [17],-0.559 ± 0.22
same,promoter activity interaction Z-score,[1]; [18],-0.327 ± 0.03
same,promoter activity interaction Z-score,[1]; [19],-0.194 ± 0.22
same,promoter activity interaction Z-score,[1]; [20],1.16 ± 0.76
same,promoter activity interaction Z-score,[1]; [21],0.299 ± 0.12
same,promoter activity interaction Z-score,[1]; [22],0.954 ± 0.4
same,promoter activity interaction Z-score,[1]; [23],1.34 ± 0.39
same,promoter activity interaction Z-score,[2]; [8],0.135 ± 0.01
same,promoter activity interaction Z-score,[2]; [9],0.0581 ± 0.22
same,promoter activity interaction Z-score,[2]; [10],0.184 ± 0.16
same,promoter activity interaction Z-score,[2]; [11],-0.0106 ± 0.075
same,promoter activity interaction Z-score,[2]; [12],0.214 ± 0.13
same,promoter activity interaction Z-score,[2]; [13],0.401 ± 0.26
same,promoter activity interaction Z-score,[2]; [14],0.526 ± 0.052
same,promoter activity interaction Z-score,[2]; [15],0.404 ± 0.12
same,promoter activity interaction Z-score,[2]; [16],0.771 ± 0.2
same,promoter activity interaction Z-score,[2]; [17],0.666 ± 0.1
same,promoter activity interaction Z-score,[2]; [18],0.852 ± 0.25
same,promoter activity interaction Z-score,[2]; [19],0.352 ± 0.1
same,promoter activity interaction Z-score,[2]; [20],7.4 ± 0.11
same,promoter activity interaction Z-score,[2]; [21],8.571 ± 0.071
same,promoter activity interaction Z-score,[2]; [22],6.24 ± 1.4
same,promoter activity interaction Z-score,[2]; [23],6.09 ± 1.6
same,promoter activity interaction Z-score,[3]; [8],0.432 ± 0.15
same,promoter activity interaction Z-score,[3]; [9],-0.066 ± 0.12
same,promoter activity interaction Z-score,[3]; [10],0.521 ± 0.42
same,promoter activity interaction Z-score,[3]; [11],0.0126 ± 0.12
same,promoter activity interaction Z-score,[3]; [12],0.534 ± 0.39
same,promoter activity interaction Z-score,[3]; [13],-0.0684 ± 0.18
same,promoter activity interaction Z-score,[3]; [14],0.624 ± 0.05
same,promoter activity interaction Z-score,[3]; [15],0.176 ± 0.22
same,promoter activity interaction Z-score,[3]; [16],0.858 ± 0.46
same,promoter activity interaction Z-score,[3]; [17],0.0541 ± 0.076
same,promoter activity interaction Z-score,[3]; [18],1.4 ± 0.11
same,promoter activity interaction Z-score,[3]; [19],0.648 ± 0.042
same,promoter activity interaction Z-score,[3]; [20],3.02 ± 0.49
same,promoter activity interaction Z-score,[3]; [21],0.477 ± 0.32
same,promoter activity interaction Z-score,[3]; [22],4.91 ± 0.15
same,promoter activity interaction Z-score,[3]; [23],3.15 ± 0.65
same,promoter activity interaction Z-score,[4]; [8],-0.258 ± 0.037
same,promoter activity interaction Z-score,[4]; [9],-0.336 ± 0.23
same,promoter activity interaction Z-score,[4]; [10],-0.349 ± 0.016
same,promoter activity interaction Z-score,[4]; [11],-0.27 ± 0.18
same,promoter activity interaction Z-score,[4]; [12],-0.259 ± 0.41
same,promoter activity interaction Z-score,[4]; [13],-0.439 ± 0.33
same,promoter activity interaction Z-score,[4]; [14],-0.523 ± 0.35
same,promoter activity interaction Z-score,[4]; [15],0.344 ± 0.3
same,promoter activity interaction Z-score,[4]; [16],-0.272 ± 0.29
same,promoter activity interaction Z-score,[4]; [17],-0.133 ± 0.11
same,promoter activity interaction Z-score,[4]; [18],0.0991 ± 0.22
same,promoter activity interaction Z-score,[4]; [19],0.35 ± 0.33
same,promoter activity interaction Z-score,[4]; [20],0.5 ± 0.64
same,promoter activity interaction Z-score,[4]; [21],-0.462 ± 0.05
same,promoter activity interaction Z-score,[4]; [22],0.991 ± 0.12
same,promoter activity interaction Z-score,[4]; [23],0.357 ± 1.6
same,promoter activity interaction Z-score,[5]; [8],0.135 ± 0.21
same,promoter activity interaction Z-score,[5]; [9],-0.248 ± 0.33
same,promoter activity interaction Z-score,[5]; [10],-0.0314 ± 0.15
same,promoter activity interaction Z-score,[5]; [11],-0.476 ± 0.16
same,promoter activity interaction Z-score,[5]; [12],-0.293 ± 0.019
same,promoter activity interaction Z-score,[5]; [13],0.052 ± 0.1
same,promoter activity interaction Z-score,[5]; [14],-0.218 ± 0.033
same,promoter activity interaction Z-score,[5]; [15],0.365 ± 0.091
same,promoter activity interaction Z-score,[5]; [16],-0.0138 ± 0.24
same,promoter activity interaction Z-score,[5]; [17],-0.259 ± 0.74
same,promoter activity interaction Z-score,[5]; [18],0.387 ± 0.029
same,promoter activity interaction Z-score,[5]; [19],-0.512 ± 0.077
same,promoter activity interaction Z-score,[5]; [20],-0.0563 ± 0.13
same,promoter activity interaction Z-score,[5]; [21],-0.611 ± 0.22
same,promoter activity interaction Z-score,[5]; [22],0.693 ± 0.087
same,promoter activity interaction Z-score,[5]; [23],-0.616 ± 0.21
same,promoter activity interaction Z-score,[6]; [8],0.0635 ± 0.14
same,promoter activity interaction Z-score,[6]; [9],-0.172 ± 0.0058
same,promoter activity interaction Z-score,[6]; [10],-0.0541 ± 0.36
same,promoter activity interaction Z-score,[6]; [11],-0.237 ± 0.017
same,promoter activity interaction Z-score,[6]; [12],-0.0796 ± 0.076
same,promoter activity interaction Z-score,[6]; [13],-0.219 ± 0.049
same,promoter activity interaction Z-score,[6]; [14],-0.0336 ± 0.1
same,promoter activity interaction Z-score,[6]; [15],-0.0124 ± 0.14
same,promoter activity interaction Z-score,[6]; [16],-0.0424 ± 0.045
same,promoter activity interaction Z-score,[6]; [17],-0.126 ± 0.076
same,promoter activity interaction Z-score,[6]; [18],0.239 ± 0.18
same,promoter activity interaction Z-score,[6]; [19],0.207 ± 0.22
same,promoter activity interaction Z-score,[6]; [20],0.0689 ± 0.0036
same,promoter activity interaction Z-score,[6]; [21],0.491 ± 0.041
same,promoter activity interaction Z-score,[6]; [22],0.434 ± 0.012
same,promoter activity interaction Z-score,[6]; [23],0.177 ± 0.4
same,promoter activity interaction Z-score,[7]; [8],-0.0562 ± 0.66
same,promoter activity interaction Z-score,[7]; [9],-0.946 ± 0.55
same,promoter activity interaction Z-score,[7]; [10],0.0451 ± 0.3
same,promoter activity interaction Z-score,[7]; [11],0.372 ± 0.27
same,promoter activity interaction Z-score,[7]; [12],-0.65 ± 0.46
same,promoter activity interaction Z-score,[7]; [13],-0.0216 ± 0.48
same,promoter activity interaction Z-score,[7]; [14],-0.226 ± 0.041
same,promoter activity interaction Z-score,[7]; [15],0.227 ± 0.47
same,promoter activity interaction Z-score,[7]; [16],-0.276 ± 0.26
same,promoter activity interaction Z-score,[7]; [17],-0.251 ± 0.18
same,promoter activity interaction Z-score,[7]; [18],0.839 ± 0.021
same,promoter activity interaction Z-score,[7]; [19],0.668 ± 1.5
same,promoter activity interaction Z-score,[7]; [20],2.05 ± 1
same,promoter activity interaction Z-score,[7]; [21],-0.89 ± 0.018
same,promoter activity interaction Z-score,[7]; [22],1.38 ± 2
same,promoter activity interaction Z-score,[7]; [23],0.806 ± 0.32
